This is an account of results in ChEMBL document CHEMBL3988442, “University of Dundee, Small-Polar-MMV Screening Library” (2021).

What all share (set-up): scale not given: direction of the effect not stated beside the values
In test [1] the target is Protein translocase subunit SecA (Escherichia coli (strain K12)) (UniProt P10408). In words: Assay to Identify E. coli SecA ATPase Inhibitors. Type of test: functional. The settings on record: 30 µM.
The target in test [2] is T1, Ubiquitin-activating enzyme e1, putative (Leishmania donovani (strain BPK282A1)) (UniProt E9BSI1).
T1 sequence (whole entry): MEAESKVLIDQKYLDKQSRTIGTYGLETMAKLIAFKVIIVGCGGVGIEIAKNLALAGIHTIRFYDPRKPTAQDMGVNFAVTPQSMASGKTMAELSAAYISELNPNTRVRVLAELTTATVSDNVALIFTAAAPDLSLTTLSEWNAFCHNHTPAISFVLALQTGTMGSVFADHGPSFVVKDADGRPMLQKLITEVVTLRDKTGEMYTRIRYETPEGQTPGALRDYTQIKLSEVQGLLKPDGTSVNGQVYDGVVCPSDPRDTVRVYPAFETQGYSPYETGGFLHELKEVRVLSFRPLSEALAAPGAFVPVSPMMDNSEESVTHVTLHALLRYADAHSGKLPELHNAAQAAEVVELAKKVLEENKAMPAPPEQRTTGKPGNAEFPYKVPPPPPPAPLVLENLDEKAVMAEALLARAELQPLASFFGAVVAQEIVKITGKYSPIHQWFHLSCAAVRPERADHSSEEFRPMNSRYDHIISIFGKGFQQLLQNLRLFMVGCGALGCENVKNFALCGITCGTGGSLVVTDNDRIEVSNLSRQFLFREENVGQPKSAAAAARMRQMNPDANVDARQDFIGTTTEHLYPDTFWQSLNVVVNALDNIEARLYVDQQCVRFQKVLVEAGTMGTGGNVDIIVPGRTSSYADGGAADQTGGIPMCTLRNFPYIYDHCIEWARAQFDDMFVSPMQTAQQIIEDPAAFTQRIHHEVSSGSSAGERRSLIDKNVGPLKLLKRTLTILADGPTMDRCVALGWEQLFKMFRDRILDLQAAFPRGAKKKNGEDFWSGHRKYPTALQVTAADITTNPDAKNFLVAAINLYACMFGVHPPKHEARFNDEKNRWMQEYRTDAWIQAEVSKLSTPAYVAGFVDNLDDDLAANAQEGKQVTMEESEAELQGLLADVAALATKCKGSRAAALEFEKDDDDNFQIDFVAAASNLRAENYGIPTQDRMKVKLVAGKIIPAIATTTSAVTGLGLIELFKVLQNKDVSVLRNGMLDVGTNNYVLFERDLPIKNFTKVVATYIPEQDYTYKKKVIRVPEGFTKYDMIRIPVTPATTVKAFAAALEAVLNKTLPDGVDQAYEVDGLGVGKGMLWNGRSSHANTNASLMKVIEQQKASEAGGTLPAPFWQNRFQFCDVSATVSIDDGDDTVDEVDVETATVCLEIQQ
In words: Leishmania donovani Ubiquitin Activating Enzyme (LdE1). The settings on record: 30 µM. The test is classed as functional.

In test [3] the target is AMP-activated protein kinase, AMPK (Homo sapiens) (UniProt P54646+O43741+P54619+Q9UGJ0+Q9Y478+Q13131+Q9UGI9). As to the kind of experiment: AMP-dependent Kinase enzyme assay. An in vitro enzyme assay that detects ADP turnover that is directly proportional to AMPK activity. This uses naive AMPK that is activated during the assay with MK-8722. The settings on record: 30 µM. Type of test: functional.

Test [4] has as its target Sialic acid-binding Ig-like lectin 9 (Homo sapiens) (UniProt Q9Y336). In words: Hs-Siglec9 ALPHAscreen SOP 20170721. The conditions noted are these: 10 µM. On the technique in general: Bead proximity is the source of the signal in Alpha formats.
Test [5] has as its system Trypanosoma cruzi. As to the kind of experiment: Trypanosoma cruzi phosphomannomutase and mannose-1-phosphate guanylyltransferase assay. The conditions noted are these: 10 µM. The test is classed as functional.
The target of test [6] is T2, Arginase-2, mitochondrial (Homo sapiens) (UniProt P78540).
T2 sequence (whole entry): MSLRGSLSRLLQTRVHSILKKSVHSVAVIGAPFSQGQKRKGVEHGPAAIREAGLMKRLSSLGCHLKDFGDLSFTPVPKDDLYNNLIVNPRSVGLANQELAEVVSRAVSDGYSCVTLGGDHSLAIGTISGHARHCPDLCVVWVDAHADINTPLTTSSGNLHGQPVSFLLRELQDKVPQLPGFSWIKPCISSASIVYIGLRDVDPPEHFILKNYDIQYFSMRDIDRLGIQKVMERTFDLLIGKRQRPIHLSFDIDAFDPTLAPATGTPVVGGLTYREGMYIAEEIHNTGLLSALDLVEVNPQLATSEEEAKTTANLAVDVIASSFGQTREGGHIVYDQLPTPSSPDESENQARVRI
As to the kind of experiment: in vitro enzyme assay to detect the production of urea directly proportional to the activity of Arginase II. Also: in the data most compounds retested in dose-response had high values. The test is classed as functional. The conditions noted are these: 33.3 µM.

Test [7] addresses T3, Proteasome subunit beta (Trypanosoma cruzi) (UniProt O96673).
T3 sequence (whole entry): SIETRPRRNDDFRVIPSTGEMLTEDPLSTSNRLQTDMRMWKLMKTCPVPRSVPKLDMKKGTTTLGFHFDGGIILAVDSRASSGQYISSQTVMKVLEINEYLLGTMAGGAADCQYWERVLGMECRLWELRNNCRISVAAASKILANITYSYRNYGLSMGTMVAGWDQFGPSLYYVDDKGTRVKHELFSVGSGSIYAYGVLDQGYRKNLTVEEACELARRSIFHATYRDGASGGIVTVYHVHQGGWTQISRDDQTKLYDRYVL
In words: Trypanosoma cruzi proteasome chymotrypsin-like activity (TcProtChymo) assay. Also: in the data most compounds retested in dose-response had high values. The conditions noted are these: 9.37 µM. The test is classed as functional.

For test [8], the species on record is Homo sapiens. In words: To identify inhibition of the IFN signalling (Jak-Stat) pathway via expression of an eGFP reporter gene under the control of an IFN-stimulated response element (ISRE) containing MxA promoter. The test is classed as functional. The settings on record: 30 µM. (In general: A reporter such as luciferase makes a cellular process visible.)

Test [9] addresses T4, Tyrosyl-tRNA synthetase, putative (Trypanosoma cruzi (strain CL Brener)) (UniProt Q4DSP6).
T4 sequence (whole entry): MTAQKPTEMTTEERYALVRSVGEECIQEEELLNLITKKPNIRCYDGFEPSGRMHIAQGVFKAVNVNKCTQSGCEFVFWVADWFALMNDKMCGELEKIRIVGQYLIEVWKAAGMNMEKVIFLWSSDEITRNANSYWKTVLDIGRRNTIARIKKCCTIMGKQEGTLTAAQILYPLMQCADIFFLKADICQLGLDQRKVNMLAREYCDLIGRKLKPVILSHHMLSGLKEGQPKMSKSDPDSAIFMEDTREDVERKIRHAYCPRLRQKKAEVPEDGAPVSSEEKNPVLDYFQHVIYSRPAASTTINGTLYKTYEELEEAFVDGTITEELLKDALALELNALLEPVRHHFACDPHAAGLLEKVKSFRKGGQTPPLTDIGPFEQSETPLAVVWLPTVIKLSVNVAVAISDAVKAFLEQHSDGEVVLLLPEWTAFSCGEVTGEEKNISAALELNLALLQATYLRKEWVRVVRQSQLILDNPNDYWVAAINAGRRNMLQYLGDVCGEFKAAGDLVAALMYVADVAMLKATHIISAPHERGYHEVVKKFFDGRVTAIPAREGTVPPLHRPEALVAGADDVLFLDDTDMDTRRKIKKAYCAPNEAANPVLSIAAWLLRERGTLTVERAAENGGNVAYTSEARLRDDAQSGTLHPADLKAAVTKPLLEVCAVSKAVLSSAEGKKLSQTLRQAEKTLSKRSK
In words: Trypanosoma cruzi tyrosyl tRNA synthetase (TcYRS) _High Tyrosine SOP. Also: in the data most compounds retested in dose-response had high values. The test is classed as functional. The conditions noted are these: 30 µM.

Test [10] has as its target T4, Tyrosyl-tRNA synthetase, putative (Trypanosoma cruzi (strain CL Brener)). As to the kind of experiment: Trypanosoma cruzi tyrosyl tRNA synthetase (TcYRS) SOP. The conditions noted are these: 30 µM. The test is classed as functional.
Test [11] deals with Chromo domain-containing protein 1 (Saccharomyces cerevisiae (strain ATCC 204508 / S288c) (Baker's yeast)) (UniProt P32657). As to the kind of experiment: ScCHD-1 Enzyme Inhibition Assay. Also: in the data most compounds retested in dose-response had high values. The settings on record: 30 µM. Type of test: functional.
Sequence of Chromo domain-containing protein 1 (Saccharomyces cerevisiae (strain ATCC 204508 / S288c) (Baker's yeast)) (P32657 whole entry, the tested form may be a part): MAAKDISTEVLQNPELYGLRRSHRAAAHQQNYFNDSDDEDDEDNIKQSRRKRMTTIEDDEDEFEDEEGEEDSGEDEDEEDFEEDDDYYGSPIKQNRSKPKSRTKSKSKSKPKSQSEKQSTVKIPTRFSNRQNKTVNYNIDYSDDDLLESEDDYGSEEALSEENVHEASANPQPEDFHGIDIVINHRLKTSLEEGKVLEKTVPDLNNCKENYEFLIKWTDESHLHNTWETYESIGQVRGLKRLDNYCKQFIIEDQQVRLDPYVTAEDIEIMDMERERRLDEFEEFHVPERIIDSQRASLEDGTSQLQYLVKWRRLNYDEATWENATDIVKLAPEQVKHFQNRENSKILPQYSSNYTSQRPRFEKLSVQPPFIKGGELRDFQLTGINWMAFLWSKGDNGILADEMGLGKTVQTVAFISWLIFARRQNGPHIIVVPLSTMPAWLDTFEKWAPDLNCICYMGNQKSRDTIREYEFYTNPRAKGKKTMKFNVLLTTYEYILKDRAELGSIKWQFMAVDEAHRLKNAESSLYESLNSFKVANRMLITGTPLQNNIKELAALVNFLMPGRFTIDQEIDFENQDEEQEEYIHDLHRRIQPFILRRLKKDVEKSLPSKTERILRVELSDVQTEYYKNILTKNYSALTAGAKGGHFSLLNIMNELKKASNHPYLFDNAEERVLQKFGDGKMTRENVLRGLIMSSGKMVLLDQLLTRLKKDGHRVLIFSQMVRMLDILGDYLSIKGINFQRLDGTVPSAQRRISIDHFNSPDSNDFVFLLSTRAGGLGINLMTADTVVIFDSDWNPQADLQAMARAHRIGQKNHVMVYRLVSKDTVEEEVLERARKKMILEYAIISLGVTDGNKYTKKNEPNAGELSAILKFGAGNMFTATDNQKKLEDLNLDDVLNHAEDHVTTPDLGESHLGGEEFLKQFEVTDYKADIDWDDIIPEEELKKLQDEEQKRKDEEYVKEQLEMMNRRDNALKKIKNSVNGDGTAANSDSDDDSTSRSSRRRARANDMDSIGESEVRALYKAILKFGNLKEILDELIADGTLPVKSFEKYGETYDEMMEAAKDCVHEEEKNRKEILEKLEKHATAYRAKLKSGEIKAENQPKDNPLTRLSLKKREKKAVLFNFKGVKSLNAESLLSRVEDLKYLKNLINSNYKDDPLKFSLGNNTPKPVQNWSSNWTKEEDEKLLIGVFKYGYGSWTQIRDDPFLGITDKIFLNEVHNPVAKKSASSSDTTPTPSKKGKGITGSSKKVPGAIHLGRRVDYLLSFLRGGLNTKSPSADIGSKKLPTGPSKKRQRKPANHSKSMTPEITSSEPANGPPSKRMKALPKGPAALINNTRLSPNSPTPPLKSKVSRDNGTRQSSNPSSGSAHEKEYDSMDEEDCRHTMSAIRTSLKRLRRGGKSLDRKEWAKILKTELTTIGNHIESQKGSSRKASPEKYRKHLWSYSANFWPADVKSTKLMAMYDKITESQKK

Each structure is given as a SMILES string. For some assays here: Results with a measured potency or affinity are listed apart.

Sequence of Sialic acid-binding Ig-like lectin 9 (Homo sapiens) (Q9Y336 whole entry): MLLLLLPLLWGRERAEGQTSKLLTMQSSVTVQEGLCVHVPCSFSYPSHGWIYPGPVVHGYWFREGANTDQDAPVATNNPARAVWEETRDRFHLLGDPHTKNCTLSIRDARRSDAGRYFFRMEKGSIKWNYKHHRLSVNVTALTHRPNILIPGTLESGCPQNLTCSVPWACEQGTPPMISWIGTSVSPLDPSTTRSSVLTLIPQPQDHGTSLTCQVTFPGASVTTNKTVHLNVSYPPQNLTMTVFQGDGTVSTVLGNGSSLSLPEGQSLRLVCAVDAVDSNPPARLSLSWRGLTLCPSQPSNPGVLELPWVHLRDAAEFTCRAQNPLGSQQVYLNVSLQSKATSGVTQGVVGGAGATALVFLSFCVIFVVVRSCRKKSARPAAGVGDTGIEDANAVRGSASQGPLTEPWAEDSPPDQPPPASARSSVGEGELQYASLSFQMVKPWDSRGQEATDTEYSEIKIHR
Sequence of Protein translocase subunit SecA (Escherichia coli (strain K12)) (P10408 whole entry): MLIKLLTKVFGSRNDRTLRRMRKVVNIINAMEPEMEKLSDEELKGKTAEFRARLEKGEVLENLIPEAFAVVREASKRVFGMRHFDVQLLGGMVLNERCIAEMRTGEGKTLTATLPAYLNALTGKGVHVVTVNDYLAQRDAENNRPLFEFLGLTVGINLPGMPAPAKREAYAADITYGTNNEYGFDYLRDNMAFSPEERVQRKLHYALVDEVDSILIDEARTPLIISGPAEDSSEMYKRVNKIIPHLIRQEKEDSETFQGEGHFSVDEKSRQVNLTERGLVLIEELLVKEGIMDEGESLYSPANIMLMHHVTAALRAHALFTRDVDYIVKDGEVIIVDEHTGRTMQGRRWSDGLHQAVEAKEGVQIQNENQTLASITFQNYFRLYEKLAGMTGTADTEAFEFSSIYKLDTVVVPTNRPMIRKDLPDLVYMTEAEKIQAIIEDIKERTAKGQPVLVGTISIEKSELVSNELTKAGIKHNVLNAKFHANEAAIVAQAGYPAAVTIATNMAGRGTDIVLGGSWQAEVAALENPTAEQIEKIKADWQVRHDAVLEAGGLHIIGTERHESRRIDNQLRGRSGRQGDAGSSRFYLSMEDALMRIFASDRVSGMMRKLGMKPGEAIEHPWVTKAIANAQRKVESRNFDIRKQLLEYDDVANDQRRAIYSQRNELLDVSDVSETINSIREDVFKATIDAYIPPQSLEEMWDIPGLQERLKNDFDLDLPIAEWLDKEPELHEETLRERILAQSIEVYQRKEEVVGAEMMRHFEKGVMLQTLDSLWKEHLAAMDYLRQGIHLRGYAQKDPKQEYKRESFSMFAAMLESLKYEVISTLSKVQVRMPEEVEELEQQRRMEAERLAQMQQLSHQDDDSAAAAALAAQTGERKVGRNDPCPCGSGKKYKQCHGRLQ

Consider `CCc1nc(C2CCCN(C(=O)c3cn(C)nc3C)C2)no1` (stereo not given), for which the Percent Effect was -2.94% in [1]; 5.41% in test [2]; -8.22% in test [3]; 13.8% in [4]; 7.89% in test [5]; 0.185% in test [6]. Further, the Percent Effect in [7] stood at 5.57%; in [8], 9%; in test [9], 3.96%; in test [10], 13.4%; in test [11], 65.5%.
As to `Cc1ccc(C(=O)NC(CN2CCCC2=O)c2ccccc2)c(=O)[nH]1` (stereo not given), the Percent Effect in test [1] was -4.18%; in [2], 21.9%; in test [3], -6.93%; in test [4] it was 17.4%; in test [5], 5.88%; in test [6], 29.6%. Further, the Percent Effect is 9.23% in [7]; 2.33% in [8]; 5.38% in test [9]; 15% in [10]; -5.93% in [11].
Consider `CC(C)c1ccc(C(O)Cn2c(=O)c(C#N)cn(C3CC3)c2=O)cc1` (stereo not given), for which the Percent Effect in [1] is -0.117%; in test [2], -2.63%; in test [3], 7.18%; in test [4], 0.134%; in test [5] it was -6.39%; in test [6], 4.21%. In addition, the Percent Effect in test [7] was 0.334%; in test [8] it was 1.74%; in test [9], -1.47%; in test [10], -2.44%; in [11], -2.6%.
`Cc1ccc(CNCCOc2ccc(S(C)(=O)=O)cc2)cc1`: the Percent Effect in test [1] was -7.67%; in test [2] it was -5.48%; in [3] it was 4.35%; in test [4] it was -1.11%; in test [5], -2.18%; in [6], -0.798%. The Percent Effect in test [7] was -3.68%; in test [8] it was 9.56%; in test [9], 4.17%; in test [10], -1.24%; in test [11] it was 3.43%.
Take `Cn1nc(CNC(=O)c2ccc(Cl)cc2)c2c1CCOC2`: the Percent Effect in [1] is -1.53%; in test [2], 2.6%; in test [3], 6.72%; in [4] it was 8.57%; in test [5] it was 0.0986%; in test [6], -3.23%. The Percent Effect is 1.22% in test [7]; 5.87% in test [8]; 4.23% in test [9]; 6.41% in [10]; -3.86% in test [11].
For `O=S1(=O)N=C(SCc2ccc(Cl)cc2)Nc2ccc(F)cc21`, the Percent Effect in test [1] is -2.41%; in test [2], -7.79%; in test [3] it was -5.17%; in [4] it was -2.88%; in test [5] it was -1.08%; in test [6] it was 1.94%. The Percent Effect was 13.8% in [7]; 21.9% in test [8]; -6.35% in test [9]; -8.97% in [10]; -10.5% in [11].
For `CC(=O)N1CCC2(CC1)COCCN2CCN(C)C`, the Percent Effect in test [1] was -1.15%; in [2], 5.33%; in test [3], 0.268%; in [4], 4.02%; in [5], -4.25%; in [6], -26.3%. Besides, the Percent Effect in test [7] is 3.59%; in test [8], -11.5%; in [9], 2.08%; in test [10] it was -25%; in [11], -5.07%.
As to `COc1cccc(CCC(=O)N2CCCC(n3cc(C)cn3)C2)c1` (stereo not given), the Percent Effect in test [1] was 0.219%; in [2], -3.8%; in [3], 11.1%; in test [4], -1.76%; in [5], -0.923%; in test [6], 9.25%. The Percent Effect is 1.03% in test [7]; -7.62% in test [8]; -5.21% in [9]; 0% in test [10]; -20% in [11].
For the compound `O=C(NCCN1CCNCC1)c1nc2ccccc2c(=O)[nH]1`, the Percent Effect in test [1] is 3.26%; in test [2], 9.33%; in test [3] it was 2.04%; in test [4] it was -5.44%; in [5] it was -7.47%; in test [6] it was -10.7%. Moreover, the Percent Effect in test [7] was 12%; in test [8], -0.251%; in test [9] it was 4.23%; in test [10], 12.8%; in [11], -7.33%.
In the case of `CNC(=O)[C@H]1C[C@@H]2CN(C(=O)Nc3ccc(F)cc3)C[C@H]1O2`, the Percent Effect was -1.87% in [1]; 13% in test [2]; 7.85% in test [3]; 4.28% in test [4]; 1.28% in [5]; 9.68% in test [6]. Besides, the Percent Effect in [7] is 9.05%; in [8] it was 18.3%; in test [9], 7.41%; in test [10], 16.7%; in [11] it was -7.08%.
